# Assay results as given in PMC7862700, “An all-to-all approach to the identification of sequence-specific readers for epigenetic DNA modifications on cytosine”.
# Tests used:
# Assay in all cases: DAPPL (digital affinity profiling via proximity ligation, sequencing); 10 mM Tris-HCl pH 7.5, 50 mM NaCl, 1 mM DTT, 4% glycerol, room temperature, 30 min; GST-TFs on glutathione beads, 16-mer random dsDNA library, 0.1% formaldehyde crosslink after washing; high values mean tight binding
# Settings in all cases: protein: recombinant; tags: N-terminal GST; dsDNA, one strand shown
# FLI1 = molecular target: T1, FLI1 (Homo sapiens, UniProt Q01543 1-452)
# T1 sequence: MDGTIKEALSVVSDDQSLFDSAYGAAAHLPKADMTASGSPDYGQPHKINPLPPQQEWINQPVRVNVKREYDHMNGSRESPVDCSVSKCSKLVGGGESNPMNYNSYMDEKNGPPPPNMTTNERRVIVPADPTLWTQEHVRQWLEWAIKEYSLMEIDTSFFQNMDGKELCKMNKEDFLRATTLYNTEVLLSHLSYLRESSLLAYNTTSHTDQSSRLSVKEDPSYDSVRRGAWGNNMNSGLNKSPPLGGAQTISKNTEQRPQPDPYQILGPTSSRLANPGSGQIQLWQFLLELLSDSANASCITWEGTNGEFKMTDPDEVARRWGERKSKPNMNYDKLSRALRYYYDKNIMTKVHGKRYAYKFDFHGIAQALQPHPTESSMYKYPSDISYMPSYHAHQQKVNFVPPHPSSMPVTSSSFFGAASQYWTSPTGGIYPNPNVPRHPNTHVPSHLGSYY
# Method in brief: (§1)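 Sequencing on an Illumina NextSeq500 followed washing, crosslinking with 0.1% formaldehyde, proximity ligation (BsaI/T4 ligase, 1 h, 37 °C) and PCR amplification of pools that had been incubated for 30 min at room temperature with 200 nmole of a random double-stranded 16-mer DNA library in Tris/NaCl/DTT/glycerol buffer. Each pool held DNA-barcoded human transcription factors, expressed in yeast as GST fusions and captured on glutathione beads, plus a tag-only sample. Binding signal is a hexamer's read frequency for a factor divided by its frequency in the tag-only sample.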
# ELK1 = molecular target: T2, ELK1 (Homo sapiens, UniProt P19419 1-428)
# T2 sequence: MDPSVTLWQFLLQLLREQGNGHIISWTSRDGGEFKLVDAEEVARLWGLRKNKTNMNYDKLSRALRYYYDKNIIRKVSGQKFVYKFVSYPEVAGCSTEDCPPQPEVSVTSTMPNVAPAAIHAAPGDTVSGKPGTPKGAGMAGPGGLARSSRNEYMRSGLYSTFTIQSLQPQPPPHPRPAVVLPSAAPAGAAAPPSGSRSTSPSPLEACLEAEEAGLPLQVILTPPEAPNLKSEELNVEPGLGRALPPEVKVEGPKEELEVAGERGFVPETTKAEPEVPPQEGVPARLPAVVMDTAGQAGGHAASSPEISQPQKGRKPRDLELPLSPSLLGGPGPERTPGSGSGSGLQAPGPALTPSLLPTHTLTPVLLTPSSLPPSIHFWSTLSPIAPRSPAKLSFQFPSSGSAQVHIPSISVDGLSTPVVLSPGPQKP
# Method in brief: as §1
# GABPA = molecular target: T3, GABPA (Homo sapiens, UniProt Q06546 1-454)
# T3 sequence: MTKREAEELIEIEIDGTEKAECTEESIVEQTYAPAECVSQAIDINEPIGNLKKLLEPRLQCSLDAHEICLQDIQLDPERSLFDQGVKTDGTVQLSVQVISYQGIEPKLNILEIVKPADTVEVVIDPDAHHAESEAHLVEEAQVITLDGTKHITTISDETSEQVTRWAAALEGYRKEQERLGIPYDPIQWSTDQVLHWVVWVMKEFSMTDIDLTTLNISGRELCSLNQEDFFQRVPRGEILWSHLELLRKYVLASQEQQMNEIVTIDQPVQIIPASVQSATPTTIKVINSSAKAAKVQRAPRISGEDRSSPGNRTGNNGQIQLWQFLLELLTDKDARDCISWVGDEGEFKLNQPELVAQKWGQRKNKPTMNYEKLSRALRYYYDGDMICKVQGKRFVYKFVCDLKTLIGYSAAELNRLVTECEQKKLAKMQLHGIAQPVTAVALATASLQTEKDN
# Method in brief: as §1
# ERG = molecular target: T4, ERG (Homo sapiens, UniProt P11308 1-479)
# T4 sequence: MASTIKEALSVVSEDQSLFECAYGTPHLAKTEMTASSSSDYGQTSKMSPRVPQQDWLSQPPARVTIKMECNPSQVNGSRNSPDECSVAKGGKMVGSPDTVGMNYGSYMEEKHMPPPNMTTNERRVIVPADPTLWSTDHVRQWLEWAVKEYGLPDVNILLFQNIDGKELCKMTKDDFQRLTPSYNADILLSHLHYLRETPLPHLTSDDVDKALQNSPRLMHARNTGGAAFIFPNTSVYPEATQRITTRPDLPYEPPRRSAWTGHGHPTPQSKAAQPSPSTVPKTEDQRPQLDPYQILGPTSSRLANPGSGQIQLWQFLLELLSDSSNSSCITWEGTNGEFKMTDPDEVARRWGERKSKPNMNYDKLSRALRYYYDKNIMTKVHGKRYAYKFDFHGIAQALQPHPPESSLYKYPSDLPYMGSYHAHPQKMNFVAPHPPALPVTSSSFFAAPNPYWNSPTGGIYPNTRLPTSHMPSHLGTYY
# Method in brief: as §1
# ELF1 = ELF1 (Homo sapiens, UniProt P32519 1-619)
# Sequence of ELF1 (P32519 whole entry): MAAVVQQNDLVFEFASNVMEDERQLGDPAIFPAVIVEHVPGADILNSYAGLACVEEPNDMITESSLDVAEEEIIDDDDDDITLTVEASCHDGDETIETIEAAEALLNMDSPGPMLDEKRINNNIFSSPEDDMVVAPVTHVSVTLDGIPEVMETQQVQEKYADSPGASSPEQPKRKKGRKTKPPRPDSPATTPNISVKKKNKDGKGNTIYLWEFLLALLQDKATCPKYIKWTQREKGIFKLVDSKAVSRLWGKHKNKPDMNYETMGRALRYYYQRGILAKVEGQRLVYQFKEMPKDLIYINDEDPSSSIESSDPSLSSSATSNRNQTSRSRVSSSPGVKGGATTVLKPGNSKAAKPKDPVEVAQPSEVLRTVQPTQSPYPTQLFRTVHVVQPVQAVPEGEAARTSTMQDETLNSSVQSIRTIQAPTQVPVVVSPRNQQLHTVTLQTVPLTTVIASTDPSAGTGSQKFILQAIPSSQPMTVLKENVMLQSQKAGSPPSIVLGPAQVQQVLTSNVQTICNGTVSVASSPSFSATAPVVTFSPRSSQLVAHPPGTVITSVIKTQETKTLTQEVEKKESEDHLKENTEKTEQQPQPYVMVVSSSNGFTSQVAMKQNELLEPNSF
# Method in brief: as §1
# EHF = molecular target: T5, EHF (Homo sapiens, UniProt Q9NZC4 1-300)
# T5 sequence: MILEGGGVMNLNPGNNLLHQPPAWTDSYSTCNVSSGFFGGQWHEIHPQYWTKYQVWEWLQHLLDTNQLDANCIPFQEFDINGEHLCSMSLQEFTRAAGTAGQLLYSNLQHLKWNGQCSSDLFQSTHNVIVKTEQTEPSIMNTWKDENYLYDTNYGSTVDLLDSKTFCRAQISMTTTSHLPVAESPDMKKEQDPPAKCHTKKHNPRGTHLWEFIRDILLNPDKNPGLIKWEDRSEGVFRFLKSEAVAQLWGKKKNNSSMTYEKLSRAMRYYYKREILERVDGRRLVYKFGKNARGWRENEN
# Method in brief: as §1
# SPI1 = SPI1 (Homo sapiens, UniProt P17947 1-270)
# Method in brief: as §1
# SPIB = SPIB (Homo sapiens, UniProt Q01892 1-262)
# Sequence of SPIB (Q01892 whole entry): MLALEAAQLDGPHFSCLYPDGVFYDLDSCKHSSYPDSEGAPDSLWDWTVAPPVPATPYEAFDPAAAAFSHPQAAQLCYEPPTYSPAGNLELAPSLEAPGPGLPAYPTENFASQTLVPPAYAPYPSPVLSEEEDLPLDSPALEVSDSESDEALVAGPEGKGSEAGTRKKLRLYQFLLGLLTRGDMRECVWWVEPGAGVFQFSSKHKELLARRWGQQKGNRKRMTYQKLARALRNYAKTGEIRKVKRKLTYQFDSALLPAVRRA
# Method in brief: as §1
# ELK3 = molecular target: T6, ELK3 (Homo sapiens, UniProt P41970 1-407)
# T6 sequence: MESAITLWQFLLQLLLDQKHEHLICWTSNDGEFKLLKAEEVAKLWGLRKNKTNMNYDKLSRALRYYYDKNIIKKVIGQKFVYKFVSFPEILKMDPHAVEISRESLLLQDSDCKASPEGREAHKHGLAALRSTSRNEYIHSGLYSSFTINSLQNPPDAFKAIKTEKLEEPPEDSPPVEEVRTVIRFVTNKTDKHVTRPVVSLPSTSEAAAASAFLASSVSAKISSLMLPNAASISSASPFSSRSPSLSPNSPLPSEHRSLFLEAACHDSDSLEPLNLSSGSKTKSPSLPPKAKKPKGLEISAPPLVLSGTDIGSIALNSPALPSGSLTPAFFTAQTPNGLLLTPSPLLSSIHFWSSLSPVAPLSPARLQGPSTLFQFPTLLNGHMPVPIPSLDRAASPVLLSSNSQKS
# Method in brief: as §1
# FEV = molecular target: T7, FEV (Homo sapiens, UniProt Q99581 1-238)
# T7 sequence: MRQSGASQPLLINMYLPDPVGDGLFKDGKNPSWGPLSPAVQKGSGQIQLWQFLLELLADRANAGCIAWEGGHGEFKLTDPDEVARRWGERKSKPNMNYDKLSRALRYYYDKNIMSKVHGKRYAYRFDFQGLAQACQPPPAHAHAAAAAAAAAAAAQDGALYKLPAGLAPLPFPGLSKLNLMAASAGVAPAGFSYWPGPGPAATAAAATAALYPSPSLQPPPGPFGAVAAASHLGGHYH
# Method in brief: as §1
# ETV5 = ETV5 (Homo sapiens, UniProt P41161 1-510)
# Sequence of ETV5 (P41161 whole entry): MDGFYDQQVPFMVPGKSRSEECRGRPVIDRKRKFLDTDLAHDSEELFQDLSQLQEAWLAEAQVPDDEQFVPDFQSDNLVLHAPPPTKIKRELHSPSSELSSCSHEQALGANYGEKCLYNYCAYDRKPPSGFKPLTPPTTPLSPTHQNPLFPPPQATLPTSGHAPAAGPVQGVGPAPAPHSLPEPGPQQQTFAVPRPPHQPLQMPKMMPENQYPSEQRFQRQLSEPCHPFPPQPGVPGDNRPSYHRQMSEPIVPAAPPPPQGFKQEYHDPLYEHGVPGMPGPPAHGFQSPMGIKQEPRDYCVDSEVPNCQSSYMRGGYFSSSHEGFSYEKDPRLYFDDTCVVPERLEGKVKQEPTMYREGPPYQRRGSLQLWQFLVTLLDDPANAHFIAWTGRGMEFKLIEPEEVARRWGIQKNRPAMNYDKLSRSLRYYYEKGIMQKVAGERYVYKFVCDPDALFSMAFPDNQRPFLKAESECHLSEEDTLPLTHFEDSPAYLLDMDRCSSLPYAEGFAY
# Method in brief: as §1
# SPIC = molecular target: T8, SPIC (Homo sapiens, UniProt Q8N5J4 1-248)
# T8 sequence: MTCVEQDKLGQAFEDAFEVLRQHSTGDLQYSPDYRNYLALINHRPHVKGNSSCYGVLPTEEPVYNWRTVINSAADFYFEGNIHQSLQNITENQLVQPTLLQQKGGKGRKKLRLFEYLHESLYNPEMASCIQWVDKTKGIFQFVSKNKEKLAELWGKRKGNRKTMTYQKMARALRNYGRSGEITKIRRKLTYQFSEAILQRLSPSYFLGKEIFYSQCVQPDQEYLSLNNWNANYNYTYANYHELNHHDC
# Method in brief: as §1
# ELF4 = ELF4 (Homo sapiens, UniProt Q99607 1-663)
# Sequence of ELF4 (Q99607 whole entry): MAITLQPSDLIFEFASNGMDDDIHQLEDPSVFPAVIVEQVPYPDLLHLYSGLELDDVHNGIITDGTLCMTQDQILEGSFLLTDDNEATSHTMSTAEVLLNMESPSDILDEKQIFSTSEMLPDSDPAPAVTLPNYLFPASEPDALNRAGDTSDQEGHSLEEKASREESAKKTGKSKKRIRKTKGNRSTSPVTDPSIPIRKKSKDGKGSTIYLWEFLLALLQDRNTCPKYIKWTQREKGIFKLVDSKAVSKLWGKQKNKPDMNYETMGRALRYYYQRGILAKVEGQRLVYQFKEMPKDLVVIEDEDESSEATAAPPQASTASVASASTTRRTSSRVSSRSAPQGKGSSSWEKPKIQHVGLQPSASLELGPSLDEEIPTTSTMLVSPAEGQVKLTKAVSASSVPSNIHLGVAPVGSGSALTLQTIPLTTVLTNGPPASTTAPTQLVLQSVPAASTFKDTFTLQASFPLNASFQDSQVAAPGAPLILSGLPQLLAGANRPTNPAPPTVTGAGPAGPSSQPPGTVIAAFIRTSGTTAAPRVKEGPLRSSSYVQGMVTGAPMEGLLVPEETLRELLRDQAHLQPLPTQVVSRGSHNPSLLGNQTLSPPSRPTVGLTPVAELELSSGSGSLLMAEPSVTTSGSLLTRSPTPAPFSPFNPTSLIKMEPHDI
# Method in brief: as §1
# ELK4 = molecular target: T9, ELK4 (Homo sapiens, UniProt P28324-2 1-405)
# T9 sequence: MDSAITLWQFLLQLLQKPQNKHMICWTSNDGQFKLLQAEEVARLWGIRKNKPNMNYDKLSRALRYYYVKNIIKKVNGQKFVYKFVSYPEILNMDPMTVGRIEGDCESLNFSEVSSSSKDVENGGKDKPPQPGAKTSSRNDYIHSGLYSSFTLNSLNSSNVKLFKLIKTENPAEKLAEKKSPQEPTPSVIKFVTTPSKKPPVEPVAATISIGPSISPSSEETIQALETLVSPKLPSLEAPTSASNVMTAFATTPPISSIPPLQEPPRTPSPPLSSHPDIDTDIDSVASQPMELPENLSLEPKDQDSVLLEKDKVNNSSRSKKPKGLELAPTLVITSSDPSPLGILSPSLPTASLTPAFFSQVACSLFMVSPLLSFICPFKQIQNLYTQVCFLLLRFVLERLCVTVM
# Method in brief: as §1
# ETV2 = molecular target: T10, ETV2 (Homo sapiens, UniProt O00321 1-342)
# T10 sequence: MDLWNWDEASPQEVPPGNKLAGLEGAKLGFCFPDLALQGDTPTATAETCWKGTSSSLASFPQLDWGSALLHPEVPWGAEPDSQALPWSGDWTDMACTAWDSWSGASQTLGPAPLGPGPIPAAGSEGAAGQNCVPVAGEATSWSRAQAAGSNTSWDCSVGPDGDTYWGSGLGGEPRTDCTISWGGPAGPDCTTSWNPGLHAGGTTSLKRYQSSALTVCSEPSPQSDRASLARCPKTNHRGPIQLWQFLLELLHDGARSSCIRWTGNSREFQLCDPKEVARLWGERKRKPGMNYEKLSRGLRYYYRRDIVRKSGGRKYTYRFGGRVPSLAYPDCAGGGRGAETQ
# Method in brief: as §1
# ELF3 = molecular target: T11, ELF3 (Homo sapiens, UniProt P78545 1-371)
# T11 sequence: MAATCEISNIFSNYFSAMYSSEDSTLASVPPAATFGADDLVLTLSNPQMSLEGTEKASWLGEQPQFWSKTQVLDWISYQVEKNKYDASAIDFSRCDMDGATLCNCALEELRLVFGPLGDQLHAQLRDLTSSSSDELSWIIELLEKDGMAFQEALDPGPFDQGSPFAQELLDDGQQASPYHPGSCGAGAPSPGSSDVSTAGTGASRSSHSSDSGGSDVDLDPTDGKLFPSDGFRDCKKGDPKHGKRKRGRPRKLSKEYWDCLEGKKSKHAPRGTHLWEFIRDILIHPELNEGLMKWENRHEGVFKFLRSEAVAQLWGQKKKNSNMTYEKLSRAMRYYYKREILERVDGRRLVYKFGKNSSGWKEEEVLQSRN
# Method in brief: as §1
# ETV1 = ETV1 (Homo sapiens, UniProt P50549 1-477)
# Sequence of ETV1 (P50549 whole entry): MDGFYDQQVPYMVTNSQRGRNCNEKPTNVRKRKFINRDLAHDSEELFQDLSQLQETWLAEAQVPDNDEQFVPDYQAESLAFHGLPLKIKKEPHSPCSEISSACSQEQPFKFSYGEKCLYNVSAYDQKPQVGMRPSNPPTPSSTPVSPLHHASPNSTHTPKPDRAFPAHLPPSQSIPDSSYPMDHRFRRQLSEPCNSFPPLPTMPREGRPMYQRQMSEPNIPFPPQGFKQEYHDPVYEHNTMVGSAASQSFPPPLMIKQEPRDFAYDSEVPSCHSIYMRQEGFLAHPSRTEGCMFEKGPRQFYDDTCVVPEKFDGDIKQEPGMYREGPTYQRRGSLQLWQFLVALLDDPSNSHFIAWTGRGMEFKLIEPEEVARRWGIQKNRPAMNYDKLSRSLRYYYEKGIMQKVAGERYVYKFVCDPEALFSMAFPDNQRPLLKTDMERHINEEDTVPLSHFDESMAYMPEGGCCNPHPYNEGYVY
# Method in brief: as §1
sequence,measurement,setting,value
CGACCG,binding signal,FLI1,"1.2 fold enrichment (6-mer frequency, TF over GST control)"
same,binding signal,ELK1,"1.19 fold enrichment (6-mer frequency, TF over GST control)"
same,binding signal,GABPA,"1.21 fold enrichment (6-mer frequency, TF over GST control)"
same,binding signal,ERG,"1.36 fold enrichment (6-mer frequency, TF over GST control)"
same,binding signal,ELF1,"1.17 fold enrichment (6-mer frequency, TF over GST control)"
same,binding signal,EHF,"1.11 fold enrichment (6-mer frequency, TF over GST control)"
same,binding signal,SPI1,"1.06 fold enrichment (6-mer frequency, TF over GST control)"
same,binding signal,SPIB,"1.07 fold enrichment (6-mer frequency, TF over GST control)"
same,binding signal,ELK3,"1.21 fold enrichment (6-mer frequency, TF over GST control)"
same,binding signal,FEV,"1.6 fold enrichment (6-mer frequency, TF over GST control)"
same,binding signal,ETV5,"1.19 fold enrichment (6-mer frequency, TF over GST control)"
same,binding signal,SPIC,"1.09 fold enrichment (6-mer frequency, TF over GST control)"
same,binding signal,ELF4,"1.28 fold enrichment (6-mer frequency, TF over GST control)"
same,binding signal,ELK4,"1.17 fold enrichment (6-mer frequency, TF over GST control)"
same,binding signal,ETV2,"1.35 fold enrichment (6-mer frequency, TF over GST control)"
same,binding signal,ELF3,"1.27 fold enrichment (6-mer frequency, TF over GST control)"
same,binding signal,ETV1,"1.26 fold enrichment (6-mer frequency, TF over GST control)"
